# Key:
# Type in all cases: functional
# [1] = tested on: Plasmodium falciparum; test: GSK_TCMDC: Inhibition of Plasmodium falciparum 3D7 in whole red blood cells, using parasite LDH activity as an index of growth. Test compounds present at 2uM
# [2] = tested on: Plasmodium falciparum; test: GSK_TCMDC: Inhibition of Plasmodium falciparum Dd2 in whole red blood cells, using parasite LDH activity as an index of growth. Test compounds present at 2uM
# [3] = tested on: HepG2; test: GSK_TCMDC: Percent inhibition of human HepG2 cell line. Test compounds present at 10uM.
compound,measurement,setting,value
CN(C)CCC1CCCc2ccc(NC(=O)Nc3ccc(-c4ccncc4)c4ccccc34)cc21.Cl (centres undefined),Inhibition,[1],89%
same,Inhibition,[2],27%
same,Inhibition,[3],34%
CC1CN(c2cnn(Cc3cccc(NC(=O)Nc4cccc(C(F)(F)F)c4)c3)c(=O)c2Cl)CC(C)N1.O=C(O)C(F)(F)F (centres undefined),Inhibition,[1],96%
same,Inhibition,[2],74%
same,Inhibition,[3],19%
C[C@@H](C(N)=O)N1CCCCC1c1ccc(OCc2cccc(F)c2)cc1 (some centres undefined),Inhibition,[1],84%
same,Inhibition,[2],96%
same,Inhibition,[3],79%
Cc1cccc2nc(-c3ccc(-c4ccc(CN5CCCC5CN)cc4)cc3)[nH]c12.O=C(O)C(F)(F)F (centres undefined),Inhibition,[1],99%
same,Inhibition,[2],65%
same,Inhibition,[3],28%
O=C(Nc1cccc(OC2CCN(Cc3ccccc3)CC2)c1)Nc1cccc([N+](=O)[O-])c1.O=C(O)C(F)(F)F,Inhibition,[1],100%
same,Inhibition,[2],48%
same,Inhibition,[3],10%
CN(Cc1cccc(F)c1)C1CCN(c2cc(NC(=O)c3ccc(F)cc3)ccn2)CC1.O=C(O)C(F)(F)F,Inhibition,[1],95%
same,Inhibition,[2],36%
same,Inhibition,[3],0%
Cc1ccc(C)c(-n2c(SCC(=O)Nc3ccc(C(N)=O)cc3)nnc2-c2cccc(Cl)c2)c1,Inhibition,[1],92%
same,Inhibition,[2],91%
same,Inhibition,[3],6%
Cc1cc(NCC2CCN(CC3CCCCC3)C2)nc(Nc2ccc(Cl)cc2)n1 (centres undefined),Inhibition,[1],100%
same,Inhibition,[2],74%
same,Inhibition,[3],2%
O=C(NCCCCN1CCC(c2ccc(C(F)(F)F)cc2C(F)(F)F)CC1)c1ccc(NC(=O)c2ccc(Cl)cc2)cc1,Inhibition,[1],99%
same,Inhibition,[2],59%
same,Inhibition,[3],4%
COc1cccc(C2CCN(CCN3CCC(NC(=O)c4ccc(-c5ccc(Cl)cc5)cc4)CC3)CC2)c1,Inhibition,[1],93%
same,Inhibition,[2],42%
same,Inhibition,[3],31%
COc1ccccc1C1CCN(CCCCNC(=O)c2ccc(NC(=O)c3ccc(Cl)cc3)cc2)CC1,Inhibition,[1],95%
same,Inhibition,[2],12%
same,Inhibition,[3],21%
Cl.O=c1cc(NCCCNC2CCOc3c(Cl)cc(Cl)cc32)[nH]c2ccccc12 (centres undefined),Inhibition,[1],100%
same,Inhibition,[2],88%
same,Inhibition,[3],0%
Cc1cc(Nc2ccc(Oc3ccc(Cl)cc3)cc2)nc(N)n1,Inhibition,[1],100%
same,Inhibition,[2],71%
same,Inhibition,[3],49%
CCOc1c(CNCCCCCCNCc2ccc3ccccc3c2OCC)ccc2ccccc12.CS(=O)(=O)O,Inhibition,[1],99%
same,Inhibition,[2],78%
same,Inhibition,[3],100%
O=C(O)C(F)(F)F.Oc1ccc(CCNc2nc(NCc3ccccc3-c3ccc(F)cc3)nc(N3CCNCC3)n2)cc1,Inhibition,[1],92%
same,Inhibition,[2],24%
same,Inhibition,[3],15%
COc1cc2c(cc1S(=O)(=O)c1ccc(NC(=O)c3cccc(C(F)(F)F)c3)cc1)CCN(C)CC2,Inhibition,[1],92%
same,Inhibition,[2],25%
same,Inhibition,[3],18%
CCNc1cc(C)nc(Nc2ccccc2)n1,Inhibition,[1],92%
same,Inhibition,[2],8%
same,Inhibition,[3],16%
CCC1(CC)C(=O)N=C(N2CCCCC2)N(C)C1=O,Inhibition,[1],89%
same,Inhibition,[2],66%
same,Inhibition,[3],0%
O=C(N[C@@H](Cc1ccccc1)C(=O)NCCN1CCCC1)c1ccc(O)c(-c2ccc(Cl)c(Cl)c2)c1,Inhibition,[1],95%
same,Inhibition,[2],46%
same,Inhibition,[3],8%
O=C(NC1CCCc2ccccc21)[C@@H]1CCCN1C(=O)c1ccc(O)c(-c2cccc([N+](=O)[O-])c2)c1 (some centres undefined),Inhibition,[1],99%
same,Inhibition,[2],99%
same,Inhibition,[3],0%
CC(C)COc1ccc(Cl)cc1Cc1ccc(-c2nc3ccc(Cl)cc3[nH]2)o1,Inhibition,[1],97%
same,Inhibition,[2],96%
same,Inhibition,[3],19%
COCCNCc1cccc(-c2ccc3c(Nc4ccc(Oc5cccnc5)cc4)ccnc3c2)c1,Inhibition,[1],100%
same,Inhibition,[2],99%
same,Inhibition,[3],58%
CC(C)(C)c1cc(C(=O)N2CCC(c3ccccn3)CC2)n(Cc2ccccc2)n1,Inhibition,[1],96%
same,Inhibition,[2],90%
same,Inhibition,[3],3%
Cc1[nH]c(C)c(-c2ccc(-c3ccc(Cl)cc3)cc2)c(=O)c1Cl,Inhibition,[1],96%
same,Inhibition,[2],96%
same,Inhibition,[3],0%
Cc1nc2ccc3ccc(CNc4ccc(C(=O)CC(CCC(=O)O)C(=O)O)cc4)cc3c2c(=O)[nH]1.[Cl-].[Na+] (centres undefined),Inhibition,[1],95%
same,Inhibition,[2],96%
same,Inhibition,[3],51%
Cn1ccnc1CCC(=O)Nc1ccc(Cl)cc1C(=O)Nc1ccc(Cl)cc1,Inhibition,[1],92%
same,Inhibition,[2],3%
same,Inhibition,[3],28%
COc1ccc2c(c1)Sc1ccccc1C(N1CCN(CCO)CC1)C2.Cl (centres undefined),Inhibition,[1],95%
same,Inhibition,[2],4%
same,Inhibition,[3],11%
CCCCCCN1CCC(CNCc2cccc([N+](=O)[O-])c2)CC1.O=C(O)C(F)(F)F,Inhibition,[1],95%
same,Inhibition,[2],15%
same,Inhibition,[3],16%
Cc1[nH]c(C)c(-c2ccc(OCc3ccc(F)cc3)cc2)c(=O)c1Cl,Inhibition,[1],95%
same,Inhibition,[2],96%
same,Inhibition,[3],0%
CCN1CCC(NCc2ccc(-c3ccc(Cl)cc3)cc2)CC1,Inhibition,[1],100%
same,Inhibition,[2],33%
same,Inhibition,[3],25%
CCCCCNc1nc2nc(N)nc(N)c2nc1-c1ccccc1.Cl,Inhibition,[1],91%
same,Inhibition,[2],0%
same,Inhibition,[3],9%
OCc1c(Cl)cc(Cl)cc1CNCCCNc1nc2ccccc2[nH]1,Inhibition,[1],100%
same,Inhibition,[2],2%
same,Inhibition,[3],0%
Cc1nc2nc(N)nc(N)c2c(C)c1Cc1ccc(Cl)cc1.Cl,Inhibition,[1],94%
same,Inhibition,[2],22%
same,Inhibition,[3],62%
FC(F)(F)c1ccc2[nH]c(-c3ccc(-c4cccc(CNCCc5cccnc5)c4)s3)nc2c1.O=C(O)C(F)(F)F,Inhibition,[1],100%
same,Inhibition,[2],98%
same,Inhibition,[3],26%
Cl.Oc1ccc2ccccc2c1CNCCC1CCCCC1,Inhibition,[1],99%
same,Inhibition,[2],99%
same,Inhibition,[3],16%
Cc1ccc2c(=NN=Cc3cccc(F)c3)cc(C)[nH]c2c1,Inhibition,[1],96%
same,Inhibition,[2],66%
same,Inhibition,[3],34%
COc1ccc2c(OC)c(CNCCCCCCNCc3ccc4cc(OC)ccc4c3OC)ccc2c1.CS(=O)(=O)O,Inhibition,[1],98%
same,Inhibition,[2],49%
same,Inhibition,[3],100%
C=CCc1cc(C2CCN(CCCCNC(=O)c3ccc(-c4ccc(C#N)cc4)cc3)CC2)c(OCC(N)=O)c2c1CCCC2,Inhibition,[1],100%
same,Inhibition,[2],92%
same,Inhibition,[3],43%
CN(C)Cc1ccc(-c2ccc3c(Nc4ccc(Cl)cc4F)ccnc3c2)o1,Inhibition,[1],100%
same,Inhibition,[2],99%
same,Inhibition,[3],13%
N#Cc1ccc2[nH]cc(C(=O)CCCCCN(Cc3ccccc3)Cc3ccccc3)c2c1,Inhibition,[1],93%
same,Inhibition,[2],97%
same,Inhibition,[3],10%
CC1CCCN1Cc1cccc(-c2ccc(C(=O)NCCOc3ccccc3)s2)c1.O=C(O)C(F)(F)F (centres undefined),Inhibition,[1],83%
same,Inhibition,[2],0%
same,Inhibition,[3],26%
CC1CCC2(CC1)NC(N)=NC(=N)N2OCCCCCCCCO (centres undefined),Inhibition,[1],96%
same,Inhibition,[2],87%
same,Inhibition,[3],2%
Cc1ccc(-c2cc(C(=O)Nc3ccc(S(=O)(=O)N(C)Cc4ccccc4)cc3)[nH]n2)c(O)c1,Inhibition,[1],99%
same,Inhibition,[2],67%
same,Inhibition,[3],34%
Cc1ccoc1C(=O)Nc1cccc(-c2cccc(-c3nc4ccccc4[nH]3)c2)c1,Inhibition,[1],85%
same,Inhibition,[2],20%
same,Inhibition,[3],43%
Cc1cc(NCCCOc2ccc(Cl)cc2)nc(NCc2ccccc2)n1.Cl,Inhibition,[1],95%
same,Inhibition,[2],20%
same,Inhibition,[3],45%
COc1ccc(Cn2c(SCc3ccc(C)cc3)nc3cc(OC)c(OC)cc3c2=N)cc1Cl,Inhibition,[1],92%
same,Inhibition,[2],7%
same,Inhibition,[3],50%
Clc1ccc(-c2cnc3ccc(NCc4ccncc4)nn23)cc1,Inhibition,[1],98%
same,Inhibition,[2],98%
same,Inhibition,[3],25%
CCOc1cc(C)ccc1C1CCN(CCCCNC(=O)c2ccc(-c3ccc(Cl)cn3)cc2)CC1.Cl,Inhibition,[1],94%
same,Inhibition,[2],8%
same,Inhibition,[3],19%
COc1cc(-c2nc(-c3ccc(C(=O)c4ccc(F)cc4)cc3)c(-c3ccccc3)[nH]2)cc(OC)c1O,Inhibition,[1],100%
same,Inhibition,[2],100%
same,Inhibition,[3],0%
Cc1cc(OCc2ccncc2)cc2c1C(=O)CC(C)(C)O2,Inhibition,[1],99%
same,Inhibition,[2],0%
same,Inhibition,[3],0%
CSc1ccc(NC(=O)Nc2cc(C)nc3ccccc23)cc1,Inhibition,[1],100%
same,Inhibition,[2],23%
same,Inhibition,[3],7%
O=C(NCCCN1CCCCC1)c1cccc(Nc2nccc(Nc3ccc(Oc4ccccc4)cc3)n2)c1,Inhibition,[1],96%
same,Inhibition,[2],12%
same,Inhibition,[3],47%
O=S(=O)(c1ccc(NC(S)=NN=Cc2ccccn2)cc1)N1CCCCC1,Inhibition,[1],98%
same,Inhibition,[2],56%
same,Inhibition,[3],43%
Cc1cnc(Nc2ccccc2)nc1NCCC(=O)Nc1ccccc1.O=C(O)C(F)(F)F,Inhibition,[1],89%
same,Inhibition,[2],7%
same,Inhibition,[3],10%
COC(=O)c1cccc(CNCc2ccc(-c3cccc(-c4nc5cc(C(F)(F)F)ccc5[nH]4)c3)cc2)c1.O=C(O)C(F)(F)F,Inhibition,[1],100%
same,Inhibition,[2],97%
same,Inhibition,[3],5%
Cl.O=C(NCCCCN1CCC(c2ccc3c(c2OCCO)CCCC3)CC1)c1ccc(-c2ccc(C(F)(F)F)cc2)cc1,Inhibition,[1],98%
same,Inhibition,[2],38%
same,Inhibition,[3],100%
COc1ccc(CCn2c(=N)c(C(=O)NC3CCCC3)cc3c(=O)n4ccccc4nc32)cc1,Inhibition,[1],99%
same,Inhibition,[2],34%
same,Inhibition,[3],11%
O=C(NCc1ccccc1)NC1CCN(c2ccnc3cc(Cl)ccc23)C1.O=C(O)C(F)(F)F (centres undefined),Inhibition,[1],94%
same,Inhibition,[2],99%
same,Inhibition,[3],13%
Cc1ccccc1C1CCN(C2CCC(NC(=O)/C=C/c3cccc(Cl)c3Cl)CC2)CC1 (centres undefined),Inhibition,[1],94%
same,Inhibition,[2],23%
same,Inhibition,[3],74%
c1ccc(CN2CCCN(c3ccc4c(c3)CCN(Cc3ccc(-c5ncc[nH]5)cc3)CC4)CC2)cc1,Inhibition,[1],100%
same,Inhibition,[2],73%
same,Inhibition,[3],6%
C[C@H](Cc1ccc(OCCCCCCCOc2ccc(C[C@@H](C)NC[C@H](O)c3cccc(Cl)c3)cc2)cc1)NC[C@H](O)c1cccc(Cl)c1.Cl,Inhibition,[1],99%
same,Inhibition,[2],97%
same,Inhibition,[3],99%
O=C(/C=C/c1ccc(C(F)(F)F)cc1)N1CCc2cc3nccc(N4CCN5CCC[C@H]5C4)c3cc21,Inhibition,[1],86%
same,Inhibition,[2],21%
same,Inhibition,[3],0%
COc1cc2nc(C)nc(Nc3ccc(Oc4ccccc4)cc3)c2cc1OC.Cl,Inhibition,[1],100%
same,Inhibition,[2],72%
same,Inhibition,[3],0%
